From PubChem BioAssay
In the library only some 14% were active in any assay of this set; here they are far more common.
LmPK inh – qHTS Assay for Inhibitors of Leishmania Mexicana Pyruvate Kinase (LmPK). purified LmPK, Kinase-Glo ATP luminescence, 1 h. actives 0.37% (n = 290,000). Potency, µM (series often up to 57.5 µM), most hits filed as inhibitors
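Screened at intermediate enzyme activity to detect both inhibitors and activators: LmPK at 0.1 nM, with a 0.5 nM enzyme column as activation reference. PEP 0.5 mM, ADP 0.1 mM; ATP detected by luminescence after 1 h.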
Giardia FBPA inh – qHTS Assay for Inhibitors of Fructose-1,6-bisphosphate Aldolase from Giardia Lamblia; A8B2U2; purified Giardia FBPA; Potency, µM (top dose mostly 59.6 µM), most hits filed as inhibitors; actives 0.71% (n = 290,000); also: nearly all actives have a fitted effect of over 55% in size
Target sequence (A8B2U2 whole entry, looked up): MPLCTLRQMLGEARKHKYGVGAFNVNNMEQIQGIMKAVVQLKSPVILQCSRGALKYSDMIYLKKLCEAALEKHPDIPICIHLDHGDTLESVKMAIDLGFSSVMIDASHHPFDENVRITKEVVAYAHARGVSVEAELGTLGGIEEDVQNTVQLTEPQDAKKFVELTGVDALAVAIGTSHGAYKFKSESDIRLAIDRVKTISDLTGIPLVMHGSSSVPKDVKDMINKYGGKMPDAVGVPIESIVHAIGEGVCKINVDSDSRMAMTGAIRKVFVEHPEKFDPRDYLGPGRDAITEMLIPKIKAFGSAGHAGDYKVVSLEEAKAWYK
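Giardia FBPA (40 nM reagent) was preincubated 10 min at RT with compound (up to 57.5 uM final), then substrate plus GAPDH/TPI/NAD/arsenate coupling system with diaphorase/resazurin was added; resorufin fluorescence (525/598 nm) was read after 20 min.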
Cycloheximide cs – Cycloheximide Counterscreen for Small Molecule Inhibitors of Shiga Toxin. cell reporter, cycloheximide protein synthesis inhibition counterscreen. max response, %. actives 12% (n = 300,000). AID 2314, 2010; in the data active = max response mostly above about 13%, no sharp cut-off; inactive = mostly below about 14%; also: read at 38.3 µM for the half of the compounds with a filed dose
NS1 inh – qHTS Assay for Inhibitors of Influenza NS1 Protein Function; AID 2326, 2010; actives 0.4% (n = 270,000); Potency, µM (doses to about 46.1 µM); calls by dose curve; also: actives are rising curves; nearly all actives have a fitted effect of over 50% in size
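Recovery from NS1-induced slow growth read by OD600 in budding yeast switched to galactose assay medium (pH 6.0, -URA) at 1:100 dilution. Compound 23 nl per well; the matching strain lacking NS1 serves as control.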
Shiga inhibitor – A qHTS for Small Molecule Inhibitors of Shiga Toxin; Vero cells, Shiga toxin protein synthesis inhibition reporter; inhibition, % at 38.7 µM; actives 9.2% (n = 290,000); in the data active = inhibition mostly above about 28%, no sharp cut-off; inactive = mostly below about 43%
Of the large screens only hits and unclear results are named; the others gave an inactive call. Unless noted, calls follow the shape of the dose curve; as a rule, active = well fitted curve in the direction sought with a large enough effect; inconclusive = small, poorly fitted or top-dose-only effect, or another doubt; inactive = no such curve, though single readings can be large; an effect the other way counts as inactive or inconclusive.

Cn1c(/C(C#N)=C/C2CC=CCC2)nc2ccccc21 (stereo unspecified)	none
C[C@H]1C2C=C[C@H]1[C@@H](C(=O)O)[C@@H]2c1c2ccc(=O)c(O)c-2oc2c(O)c(O)ccc12	none (no result: LmPK inh, Giardia FBPA inh, Cycloheximide cs, Shiga inhibitor)
COc1ccc2c(c1OC)C(=O)OC2	none
O=C(Cc1ccccc1)Nc1ccc(-c2nnc(-c3ccco3)o2)cc1	Cycloheximide cs 17
COc1ccc(Cc2noc(-c3ccc(C)cc3)n2)cc1	Cycloheximide cs 29, NS1 inh inconclusive, Shiga inhibitor 72
O=C(O)c1ccccc1N[C@H](c1ccccc1)c1ccc2cccnc2c1O	none (no result: LmPK inh, Giardia FBPA inh, Cycloheximide cs, Shiga inhibitor)
CC(=O)c1cccc(NC(=O)c2cc3ccccn3n2)c1	Cycloheximide cs 30.2
CCCn1c2ccccc2c2cnn(CC(=O)NCCCN3CCN(c4ccccc4)CC3)c(=O)c21	none
COc1ccc(/C=C2/CCc3ccccc3C2=O)cc1OC	Cycloheximide cs 74.0, Shiga inhibitor 73.9
Cc1cccc(C(=O)Nc2ccc(C)c(OC(=O)c3cccc(C)c3)c2)c1	Cycloheximide cs 56, Shiga inhibitor 193
Cc1cccc(/C=N/NC(=O)c2cc3c(s2)-c2ccccc2CC3)c1	none
COc1ccccc1N(O)C1CC(=O)N(c2ccc(Br)cc2)C1=O (stereo unspecified)	Cycloheximide cs 27, Shiga inhibitor 42
COc1ccc(NC(=S)NCc2cccs2)cc1	Cycloheximide cs 19, Shiga inhibitor 47
NS(=O)(=O)c1ccc(NC2=CC(=O)C(=O)c3ccccc32)cc1	Giardia FBPA inh 2.5µM
COc1ccc(-c2nnc(N(C)C(=O)c3cccnc3)s2)cc1	Cycloheximide cs 26.5
COc1ccc(OC)c(NC(=O)c2csc(Cl)c2OC)c1	Cycloheximide cs 21.4
CC(=O)OCC(NC(=O)C(CCCCNC(=O)OCc1ccccc1)NC(=O)OC(C)(C)C)C1OC(n2cc(F)c(=O)[nH]c2=O)C(OC(C)=O)C1OC(C)=O (stereo unspecified)	none (no result: LmPK inh, NS1 inh)
Cc1[nH][nH]c(=O)c1C(c1ccc(-c2cccc(C(=O)O)c2)o1)c1c(C)[nH][nH]c1=O	Giardia FBPA inh 19.9µM, Cycloheximide cs 58.5, Shiga inhibitor 74.4
Cc1cccc(-c2noc(-c3c(C)noc3C)n2)c1	none
Fc1ccccc1-c1nc(-c2cnccc2C(F)(F)F)no1	Cycloheximide cs 15
Cc1cc(C(=O)NCc2ccccc2F)cs1	Cycloheximide cs 16
C/C(=N\NC(=O)c1cccc([N+](=O)[O-])c1)c1ccco1	Cycloheximide cs 15, Shiga inhibitor 50
COc1ccc(-c2nc(CS(=O)CC(=O)NCCCN3CCOCC3)c(C)o2)cc1OC (stereo unspecified)	none (no result: Giardia FBPA inh)
O=C(Nc1ccc(Br)c(Cl)c1)C1CC1	none
O=c1c[n+](CC[n+]2cc(=O)o[nH]2)[nH]o1	none (no result: LmPK inh, Giardia FBPA inh, Cycloheximide cs, Shiga inhibitor)
Cn1c(SCC(=O)N/N=C/c2ccc([N+](=O)[O-])s2)nnc1-c1ccc(Cl)cc1	Cycloheximide cs 10
C[C@@H]1OC(O[C@H]2[C@H](Oc3cc(O)c4c(=O)c(O)c(-c5ccc(O)cc5)oc4c3)O[C@H](CO)[C@@H](O)[C@@H]2O)[C@H](O)[C@H](O)[C@H]1O (stereo partly specified)	none (no result: LmPK inh, NS1 inh)
Cc1nn(CCCC(=O)Nc2c(F)cc(F)cc2Br)c(C)c1[N+](=O)[O-]	none (no result: NS1 inh)
CCOC(=O)C1CCCN(S(=O)(=O)c2cc(Br)cc3c2N(C(=O)CC)CC3)C1 (stereo unspecified)	none
O=C(c1ccc(Cn2cnnn2)cc1)N1CCCC(Nc2ccc(F)c(F)c2)C1 (stereo unspecified)	none (no result: Giardia FBPA inh)
CC(=O)Nc1ccc(S(=O)(=O)Nc2nc3ccccc3nc2-n2ccc(=NC(=O)c3ccc(F)cc3)cc2)cc1	none (no result: NS1 inh)
CCC(=O)NC(=S)Nc1ccc(N2CCOCC2)cc1	Cycloheximide cs 27.6, Shiga inhibitor 95.8
CCOC(=O)c1cc2c(s1)-c1ccccc1CC2	Cycloheximide cs 36.6, Shiga inhibitor 67.3
COc1ccc(-c2cnc3ccccc3n2)cc1NC(=O)CNC(=O)c1ccccc1	Cycloheximide cs 36
Cc1c(N(C)C(=O)COc2ccc3ccccc3c2)c(=O)n(-c2ccccc2)n1C	none
Clc1ccc(-c2cnn3c(-c4ccncc4)ccnc23)cc1	Cycloheximide cs 34.9, Shiga inhibitor 88.6 (no result: NS1 inh)
CCN(CC)S(=O)(=O)c1ccc(C(=O)/C=C/c2ccc(-c3ccc([N+](=O)[O-])cc3)o2)cc1	NS1 inh inconclusive
CC(C)(C)c1ccc(NC(=O)CC2(C(F)(F)F)OCCO2)cc1	Cycloheximide cs 32
O=C(Cn1nnc(-c2cccs2)n1)OC1CCCCC1	Cycloheximide cs 18
COc1ccc(NC(=S)N2CCC(c3ccc(C)cc3)C2)cc1 (stereo unspecified)	Cycloheximide cs 14
CC(=O)Nc1ccc2nc(NC(=O)c3cccs3)sc2c1	LmPK inh inconclusive, Cycloheximide cs 43, Shiga inhibitor 78
CCOC(=O)c1cnn(-c2ccccc2)c1-c1ccncc1	none
O=C(Nc1ccc2c(c1)OCO2)N1CCCC1	Shiga inhibitor 55.4 (no result: NS1 inh)
Cc1ccc(Cn2ncc3c4sc(C)cc4n(C)c3c2=O)cc1	none (no result: LmPK inh, Giardia FBPA inh, NS1 inh)
c1cncc(-c2cc(-n3ccnc3)ncn2)c1	none (no result: LmPK inh, Cycloheximide cs, NS1 inh, Shiga inhibitor)
CC(=O)c1cccc(NC(=O)NCCc2ccc(Cl)cc2)c1	Shiga inhibitor 38.0
O=C(N/N=C/c1ccccn1)c1cc(-c2cccc3ccccc23)n[nH]1	Cycloheximide cs 13.3
COc1ccc(/C=C/C(=O)c2ccoc2)cc1	Cycloheximide cs 42, Shiga inhibitor 89
CCc1ncc(/C=C2\C(=O)Nc3ccccc32)[nH]1	Cycloheximide cs 26
O=C(Nc1ccc(S(=O)(=O)Nc2ccccc2)cc1)C1COc2ccccc2O1 (stereo unspecified)	none
Cn1c(SCC(=O)c2ccccc2)nnc1-c1cccc(N)c1	Cycloheximide cs 28.7
CCCC(C(=O)Nc1ccncc1)c1ccccc1 (stereo unspecified)	none (no result: Giardia FBPA inh)
CCOc1ccc(NC(=O)c2ccccn2)cc1	LmPK inh 13µM
CC1CN(S(=O)(=O)c2cccc(C(=O)OCc3cc(=O)oc4cc(O)ccc34)c2)CC(C)O1 (stereo unspecified)	none
Cc1ccccc1COc1ccc(-c2nnn(CC(=O)O)n2)cc1	none
Cn1ccc(NC(=O)Nc2cccc([N+](=O)[O-])c2)n1	Cycloheximide cs 22.6, Shiga inhibitor 39.1
COC1=CC(C)C2CC3OC(=O)CC4C(C)=C(OC)C(=O)C([C@]2(C)C1=O)[C@]34C (stereo partly specified)	none (no result: LmPK inh, Cycloheximide cs, NS1 inh, Shiga inhibitor)
Fc1cccc2sc(N3CCCCC3)nc12	Cycloheximide cs 53.8, Shiga inhibitor 56.7
Cc1c(/C=N/NC(=O)c2cc(C(C)(C)C)[nH]n2)c2ccccc2n1C	none
CC1CCN(CCCOc2ccc(OCc3ccccc3)cc2)CC1	Cycloheximide cs 24, Shiga inhibitor 81
CC(C)C(=O)Nc1ccc(-c2csc(-c3ccccc3)n2)cc1	Cycloheximide cs 60.9, Shiga inhibitor 81.2
O=C1NC2(CCCCCC2)C(=O)N1Cc1c(F)cccc1Cl	none
